ATXN2 expr inh: reduces ATXN2 reporter expression in HEK-293 cells | Potency, µM (series often up to 57 µM), actives largely listed as inhibitors | hit rate 0.72% among 360,000 | HEK-293 ATXN2-luciferase reporter, luminescence, 24 h; further: nearly all actives have a fitted effect of over 55% in size
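qHTS (up to 57 uM final) was run with 24 h compound exposure of reporter cells at 37 °C. Each well was multiplexed: SteadyGlo luminescence measured ATXN2-luciferase expression after a fluorogenic Gly-Phe-AFC viability readout (25 uM final).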
RORgamma inh: blocks mouse ROR gamma transcriptional activity; P51450; Drosophila S2 Gal4-RORgamma UAS-luciferase reporter, 20 h; Potency, µM (doses to about 53.6 µM), usual class: inhibitors; hit rate 5.4% among 310,000; AID 2551; further: nearly all actives have a fitted effect of over 60% in size
Target sequence (P51450 whole entry, looked up, the tested form may be a part): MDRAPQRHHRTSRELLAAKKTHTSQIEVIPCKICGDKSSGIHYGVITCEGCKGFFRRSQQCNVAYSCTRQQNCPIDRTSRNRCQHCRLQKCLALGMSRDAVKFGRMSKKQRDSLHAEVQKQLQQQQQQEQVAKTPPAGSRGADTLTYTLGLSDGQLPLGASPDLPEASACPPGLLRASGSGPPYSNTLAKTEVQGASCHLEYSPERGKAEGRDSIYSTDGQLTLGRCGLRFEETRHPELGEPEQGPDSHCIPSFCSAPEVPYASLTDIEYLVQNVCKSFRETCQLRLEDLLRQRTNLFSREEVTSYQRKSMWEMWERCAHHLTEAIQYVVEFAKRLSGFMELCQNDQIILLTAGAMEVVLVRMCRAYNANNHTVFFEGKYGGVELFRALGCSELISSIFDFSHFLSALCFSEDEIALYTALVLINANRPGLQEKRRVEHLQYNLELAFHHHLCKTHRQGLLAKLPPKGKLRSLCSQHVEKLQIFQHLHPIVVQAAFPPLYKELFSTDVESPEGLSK
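In this cell-based reporter format, copper sulfate (700 uM final) drives Gal4–ROR gamma fusion expression from a metallothionein promoter in Drosophila Schneider cells; compounds preincubated 1 hr, reporter read after 20 hr at ambient temperature.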
HepG2 viability: kills HepG2 cells in TGF-b inhibitor counter-screen; HepG2 CAGA-GFP viability, ATP luminescence, 18 h; Potency, µM (top dose mostly 46.1 µM), most hits filed as cytotoxic; hit rate 0.76% among 410,000; AID 588856
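CellTiter-Glo luminescence gave cytotoxicity after 18 hours at 37 degrees C. The cells were HepG2 CAGA-GFP in 1% FBS DMEM, stimulated with 500 pg/mL TGF-beta after compound addition. %Activity was normalised to no-cell wells (complete cell-killing) and DMSO (no toxicity), and curves were fitted and classified.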
Gal4-VP16 FLuc: inhibits Gal4-VP16 luciferase reporter, ROR gamma counter-screen | Drosophila S2 Gal4-VP16 UAS-luciferase, luminescence, 20 h | Potency, µM (highest dose often 53.6 µM), actives largely listed as inhibitors | hit rate 3.5% among 310,000 | AID 2546;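 further: Gal4-VP16 expression switched on by copper sulfate through the metallothionein promoter; nearly all actives have a fitted effect of over 50% in size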
S2 tox: cell viability loss in ATXN counter-screen | S2 cells (HEK-293 line with an ATXN2-luciferase reporter) viability, CellTiter-Fluor protease fluorescence, 24 h | Potency, µM (series often up to 56.7 µM), hits mostly cytotoxic | hit rate 0.49% among 400,000 | AID 651635; further: nearly all actives have a fitted effect of over 40% in size
TGFb SMAD3 inh: inhibitors of TGF-b signaling | HepG2 CAGA-GFP TGF-b/SMAD3 reporter, GFP fluorescence, 18 h; TGF-beta stimulated, 500 pg/mL final | Potency, µM (titrated, usually from 46.1 µM), hits mostly inhibitors | hit rate 1.2% among 410,000 | AID 588855; further: nearly all actives have a fitted effect of over 65% in size
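Smad-responsive CAGA-GFP expression was quantified in HEPG2 cells exposed to compounds and 500 pg/mL final TGF-beta for 18 h at 37 degrees C; unstimulated wells defined full inhibition.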
Large screens that a line does not name were inactive. In the library only some 6.3% were active in any assay of this set; here they are far more common. The call rests on the fitted dose curve; in most records, active means well fitted curve in the direction sought with a large enough effect; inconclusive means small, poorly fitted or top-dose-only effect, or another doubt; inactive means no such curve, though single readings can be large; an effect the other way counts as inactive or inconclusive.

CC1Cc2ccccc2N1c1ncnc(N)c1[N+](=O)[O-] (configuration not stated)	RORgamma inh 4.5µM, Gal4-VP16 FLuc inconclusive, S2 tox inconclusive, TGFb SMAD3 inh inconclusive (no result: ATXN2 expr inh)
CCOc1ccc(NC(=S)NC(=O)Cc2ccccc2)cc1	RORgamma inh 4µM, Gal4-VP16 FLuc 10µM (no result: ATXN2 expr inh)
Cc1ccc(CN2CCC(C3(c4ccccn4)NC(=O)N(CC4CCCO4)C3=O)CC2)cc1C (configuration not stated)	none (no result: ATXN2 expr inh, RORgamma inh, HepG2 viability, Gal4-VP16 FLuc, TGFb SMAD3 inh)
CCCC(=O)NC(=S)Nc1cccc(NC(=O)c2ccccc2)c1	RORgamma inh inconclusive, Gal4-VP16 FLuc 3.5µM
O=C(NCC1CCC2(CCN(Cc3cnn(-c4ccc(F)cc4)c3)CC2)O1)c1ccccc1 (configuration not stated)	none (no result: ATXN2 expr inh, RORgamma inh, HepG2 viability, Gal4-VP16 FLuc, TGFb SMAD3 inh)
COc1ccc(CNc2ncnc3c2[nH]c2ccccc23)cc1	ATXN2 expr inh inconclusive, RORgamma inh inconclusive, Gal4-VP16 FLuc 6.3µM
C=CCNc1cc(C(F)(F)F)nc(-c2ccccn2)n1	RORgamma inh 1.6µM, Gal4-VP16 FLuc 7.1µM
C/C(=N\NC(=O)c1ccc(F)cc1)c1ccccn1	RORgamma inh 0.251µM, Gal4-VP16 FLuc 0.398µM, S2 tox inconclusive, TGFb SMAD3 inh 1.12µM (no result: ATXN2 expr inh)
O=C(Nc1ccncc1)c1cc2ccccc2cc1O	S2 tox inconclusive, TGFb SMAD3 inh 12.6µM (no result: RORgamma inh, Gal4-VP16 FLuc)
Cc1cccc(NC(=O)c2ccc([N+](=O)[O-])o2)n1	RORgamma inh 11.2µM, HepG2 viability 25.1µM, Gal4-VP16 FLuc inconclusive, S2 tox inconclusive, TGFb SMAD3 inh inconclusive
CCOCCOC(=O)/C=C/c1ccc(OC)cc1	none (no result: RORgamma inh, HepG2 viability, Gal4-VP16 FLuc, TGFb SMAD3 inh)
CC1=NNC(=O)/C1=C\c1cn(-c2ccccc2)nc1-c1ccc(F)cc1	ATXN2 expr inh 7.52µM, RORgamma inh 4.47µM, Gal4-VP16 FLuc 5.01µM, TGFb SMAD3 inh 3.98µM (no result: S2 tox)
Cc1ccccc1-c1nn[nH]n1	none
Cc1ccc(C)c(OCCn2cc(C(=O)c3ccco3)c3ccccc32)c1	none (no result: RORgamma inh, Gal4-VP16 FLuc)
Cc1ccc2nc3ccc(N4CCCC4)nn3c(=O)c2c1	none
CCc1c(C)sc(NC(=S)N2CC(C)OC(C)C2)c1C(=O)OC (configuration not stated)	RORgamma inh 7.1µM (no result: ATXN2 expr inh)
Clc1ccc(OCCN2CCN(c3ncnc4sccc34)CC2)cc1	RORgamma inh inconclusive, Gal4-VP16 FLuc 0.63µM
Cc1cc(C)cc(C(=O)/C=C2\NC(=O)CS2)c1	RORgamma inh 4µM, Gal4-VP16 FLuc 5.6µM
COc1ccccc1NC(C)C(=O)N/N=C/c1ccccc1OCc1cccc(Br)c1 (configuration not stated)	none
NCC12CC3CC(C1)CC(c1ccc(Br)cc1)(C3)C2	HepG2 viability 13µM, TGFb SMAD3 inh inconclusive (no result: ATXN2 expr inh, S2 tox)
CC(=O)N(C)c1ccc(C(O)(C(F)(F)F)C(F)(F)F)cc1	RORgamma inh 13µM
O=C(Nc1cccc2ncccc12)c1ccc([N+](=O)[O-])o1	RORgamma inh inconclusive, HepG2 viability 12.6µM, Gal4-VP16 FLuc inconclusive, TGFb SMAD3 inh 12.6µM
COC(=O)c1c(/N=C/NOCc2ccc(Cl)cc2)sc2c1CCN(c1ncc(C(F)(F)F)cc1Cl)C2	none
COCCNc1nc(C)nc2c1nc(-c1ccccc1)n2CCN1CCCCC1	none (no result: ATXN2 expr inh, HepG2 viability, S2 tox, TGFb SMAD3 inh)
CC(C)c1ccc(C(=O)Nc2cc(-c3ccccc3F)nn2-c2ccccc2)cc1	none (no result: RORgamma inh, Gal4-VP16 FLuc)
O=C(Nc1nnc(C2=COCCO2)o1)c1cccc(Br)c1	RORgamma inh 0.35µM, Gal4-VP16 FLuc 0.5µM
CCCCNC(=S)NNC(=O)c1c(C)nc2ccccn12	RORgamma inh 13µM
C[C@H](C(=O)OCO/N=[N+](\[O-])N1CCCC1)c1cccc2ccccc12	TGFb SMAD3 inh inconclusive (no result: ATXN2 expr inh, S2 tox)
CCCC[C@@H](CNC)NC[C@H](NCCCCC1CCCCC1)C(C)C	ATXN2 expr inh 25µM, RORgamma inh 16µM, Gal4-VP16 FLuc inconclusive, S2 tox inconclusive, TGFb SMAD3 inh inconclusive
COc1ccc(NC(=O)CNC(=O)Cn2ccc3ccccc3c2=O)cc1OC	none (no result: RORgamma inh, Gal4-VP16 FLuc)
